40 compounds from PubChem BioAssay (Tox21) can be followed below.

The structures appear in SMILES notation. Values without a mark were called inactive. Where a call stands in place of a potency, no number is given. Active and inactive are the calls of the source. Calls follow the shape of the full dose curve.
Potency is read from the fitted curve at half-maximal effect.

The target of this test is Estrogen receptor (Homo sapiens) (UniProt P03372). In words: qHTS assay to identify small molecule agonists of the estrogen receptor alpha (ER-alpha) signaling pathway in the presence of an antagonist (AID 1259383). Also: nearly all actives have a fitted effect of over 15% in size. As to activation: top concentration of the series differs between compounds. The following applies: VM7Luc4E2 cells, ERE-luciferase, +ICI-182,780, 22 h; series mostly up to 92.4 µM. From the text: National Center for Advancing Translational Sciences [NCATS] NIH Chemical Genomics Center [NCGC] U.S. Environmental Protection Agency [EPA] National Institutes of Environmental Health Sciences [NIEHS] National Toxicology Program [NTP] Assay overview: Estrogen receptor (ER), a member of nuclear hormone receptor plays an important role in development, metabolic homeostasis and reproduction. Two subtypes of ER, ER-alpha and ER-beta, have similar expression patterns with some uniqueness in both types. Endocrine disrupting chemicals (EDCs) and their interactions with steroid hormone receptors like ER causes disruption of normal endocrine function. Therefore, it is important to understand the effect of environmental chemicals in ER signaling pathway. For identifying ER agonists, VM7Luc4E2 cell line has been used in the current assay. VM7Luc4E2 cell line (provided by Denison MS, University of California) endogenously expresses full-length ER-alpha and is stably transfected with a plasmid containing four estrogen responsive elements (ERE) upstream of a luciferase reporter gene. This current screening for measuring luciferase reporter gene activity using VM7Luc4E2 cells against Tox21 10K library collection is a confirmation study on agonist mode screening in presence of ER-antagonist (ICI-182,780) at 10.0nM final concentration.
Chain of Estrogen receptor (Homo sapiens) (P03372 whole entry, looked up): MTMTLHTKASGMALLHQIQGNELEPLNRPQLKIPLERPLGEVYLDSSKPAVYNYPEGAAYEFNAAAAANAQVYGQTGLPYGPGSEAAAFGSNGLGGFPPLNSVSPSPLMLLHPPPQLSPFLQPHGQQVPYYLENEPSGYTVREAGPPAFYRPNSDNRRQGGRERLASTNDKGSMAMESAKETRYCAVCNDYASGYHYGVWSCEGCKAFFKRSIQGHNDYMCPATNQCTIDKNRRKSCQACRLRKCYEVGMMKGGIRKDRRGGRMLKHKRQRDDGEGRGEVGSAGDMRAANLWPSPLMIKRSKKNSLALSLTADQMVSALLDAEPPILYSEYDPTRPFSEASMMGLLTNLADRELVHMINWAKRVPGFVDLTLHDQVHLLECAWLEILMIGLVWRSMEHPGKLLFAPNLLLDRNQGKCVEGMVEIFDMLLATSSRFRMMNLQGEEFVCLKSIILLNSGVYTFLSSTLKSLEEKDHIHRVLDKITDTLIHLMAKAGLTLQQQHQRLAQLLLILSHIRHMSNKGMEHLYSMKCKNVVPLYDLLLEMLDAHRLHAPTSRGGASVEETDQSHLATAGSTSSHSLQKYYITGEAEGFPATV
Assay Protocol Summary: VM7Luc4E2 cells were cultured in phenol red free assay medium containing 10% charcoal stripped FBS for 5 days prior to the assay. The cells were dispensed at 4,000 cells in 4uL of assay medium per well into white wall/solid-bottom 1536-well plates (Corning Life Sciences, Corning, NY) using a Multidrop Combi (Thermo Fisher Scientific Inc., Waltham, MA) dispenser. After the assay plates were incubated at 37C and 5% CO2 for 24hr, 1uL of 10.0nM (final concentration) ICI-182,780 or assay buffer was added using two separate tips of Flying Reagent Dispenser (FRD, Aurora Discovery, San Diego, CA). Then 23nL of compounds dissolved in DMSO at 15 concentrations and positive controls or DMSO only was transferred to the assay plates by a Pintool station (Wako, San Diego, CA). The assay plates were incubated at 37C and 5% CO2 for 22hr. For luciferase read, 4uL/well ONE-Glo reagent (Promega Corporation, Madison, WI) was added to each well using FRD and after 30min incubation at room temperature, luminescence signal was measured on ViewLux plate reader (PerkinElmer, Shelton, CT).
In general terms: qHTS replaces the single test concentration by a dilution series.
Regarding `Cc1ccc2c(c1)C(=O)c1ccccc1C2=O`, the Potency is 3.84 µM (active). As for `Cc1cc(C)c(C(=O)O)c(C)c1`, the Potency entry was “inactive”.

As for `CCN1CCCC1CN` (stereo not given), the Potency entry was “inactive”. For the compound `c1ccc2cnccc2c1`, the Potency entry is “inactive”. Regarding `CC12CCC(C1)C(C)(C)C2O` (stereo not given), the Potency result is “inactive”. As for `CCO`, the Potency entry is “inactive”. The same measure, in the same setting: the value for `C[Si]1(C)O[Si](C)(C)O[Si](C)(C)O[Si](C)(C)O[Si](C)(C)O1` was “inactive”; that for `Cc1c(Cl)cccc1Cl` was “inactive”. With `[O]=[Mo](=[O])=[O]`, the activation was -1.83% [at 19 µM].

`CC(C)Cn1cnc2c1c(=O)n(C)c(=O)n2C`: the Potency entry was “inactive”.

For the compound `CCc1occc(=O)c1O`, the Potency entry was “inactive”. For `CCCCCCCCCCCCCCC(=O)NC(CO)CCCCCCCCCCCCCC` (stereo not given), the Potency entry was “inactive”. `COCCc1ccccn1`: the Potency result is “inactive”.

Regarding `CC(C)(CO)C(O)C(=O)NCCCO` (stereo not given), the Potency result is “inactive”. On to `CCOc1ccccc1OCC1CNCCO1` (stereo not given), for which the Potency result was “inactive”. As to `CN(C)C(C)(C)CO`, the Potency entry was “inactive”.

On to `C=CC/C=C/C`, for which the Potency entry was “inactive”. `OC1(c2ccc(Cl)cc2)CCNCC1`: the Potency result is “inactive”. Turning to `CCN(CC)CCN`, the Potency result was “inactive”. For `CCCCOCC(C)O` (stereo not given), the Potency result was “inactive”. In the case of `CC1(C)Oc2ccc(C#N)cc2[C@@H](N2CCCC2=O)[C@@H]1O`, the Potency entry was “inactive”. Consider `CCOc1cccc(N)c1`, for which the Potency result is “inactive”. For the compound `O=C[O][Al]([O]C=O)[O]C=O`, the Potency entry is “inactive”.

For the compound `CC(C)CO`, the Potency result is “inactive”. Take `CCC(C)OC(C)CC` (stereo not given): the Potency result is “inactive”. For `N[C@@H](CSCCCO)C(=O)O`, the activation was -1.71% [at 19 µM]. In the case of `CC/C=C\CCOC(=O)c1ccccc1O`, the Potency result is “inactive”. Turning to `CCCCCCCCCCOC(C)=O`, the Potency result was “inactive”. The same measure, in the same setting: with `CC(=O)C1C(=O)C=C(C)OC1=O` (stereo not given) the entry was “inactive”.

Turning to `COC(C)(OC)OC`, the Potency entry was “inactive”.

As for `CCCCOC(=O)C(C)O` (stereo not given), the Potency result was “inactive”. With `CCC[C@@H]1C[C@@H](C(=O)N[C@@H]([C@H]2O[C@H](SC)[C@H](O)[C@@H](O)[C@H]2O)[C@@H](C)O)N(C)C1`, the Potency result is “inactive”. In the case of `C/C(=C1\CCOC(=O)S1)N(C=O)Cc1cnc(C)nc1N`, the Potency entry was “inactive”. Regarding `CN(C)CCCO[C@@H]1[C@H]2OC(C)(C)O[C@H]2O[C@@H]1C(O)CO` (stereo not given in full), the Potency entry is “inactive”. With `COC(=O)CCCCC(=O)O`, the Potency entry is “inactive”. Still for that read-out and setting: with `CC1OCCC1=O` (stereo not given) the entry was “inactive”; with `NCC1(Cc2noc(=O)[nH]2)CCCCC1`, “inactive”.

Consider `CCNC(=O)NCc1cccc(Cl)c1`, for which the Potency entry is “inactive”. Take `O=C(CCCl)NCCc1ccccc1`: the Potency entry is “inactive”.

For `OCCN1CCOCC1`, the Potency result was “inactive”.
